Screening results from PubChem.
Rows were chosen to be rich in hits. Some 1.2% of all compounds tested hit in one or more screens of this group.
RGS8-Gao: modulates binding of RGS8 to human Galphao; multiplexed bead flow cytometry; actives lie on both sides; response (percent of control binding), % at 10 µM; 0.34% of 220,000 active; AID 1423; in the data active means response below about 60% or above about 140%; inactive means in between;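 further: Galphao activated as the GDP aluminium fluoride complex binding bead-coupled RGS8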
Target sequence (P09471 whole entry, looked up): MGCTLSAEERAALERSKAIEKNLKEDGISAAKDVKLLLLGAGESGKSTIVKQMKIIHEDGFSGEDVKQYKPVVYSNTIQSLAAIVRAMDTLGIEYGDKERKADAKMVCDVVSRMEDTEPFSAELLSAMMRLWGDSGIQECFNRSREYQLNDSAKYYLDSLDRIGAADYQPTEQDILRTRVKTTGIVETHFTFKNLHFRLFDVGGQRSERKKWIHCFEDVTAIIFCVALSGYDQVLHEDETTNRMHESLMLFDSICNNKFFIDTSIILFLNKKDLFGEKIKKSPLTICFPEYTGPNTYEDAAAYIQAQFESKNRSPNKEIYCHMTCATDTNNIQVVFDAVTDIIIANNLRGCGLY
RGS16-Gao: RGS16-Galphao interaction regulator (human). 0.38% of 220,000 active. bead-based flow cytometry RGS16-Galphao binding, fluorescence; actives lie on both sides. binding response (% of control), % at 10 µM. O15492+P09471;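 further: Galphao activated by GDP with aluminum fluoride before binding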
Target sequence (O15492 whole entry, looked up): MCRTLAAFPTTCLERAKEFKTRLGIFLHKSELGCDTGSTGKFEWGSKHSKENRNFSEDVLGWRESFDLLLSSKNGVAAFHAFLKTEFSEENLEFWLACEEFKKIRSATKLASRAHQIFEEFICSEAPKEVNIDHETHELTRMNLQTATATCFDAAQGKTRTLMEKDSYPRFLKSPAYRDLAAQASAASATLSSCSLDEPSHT
Target sequence (P09471 whole entry, looked up): as the sequence (P09471 whole entry, looked up) above
GSH bead fluor: compound fluoresces at 488/530 nm on GSH beads; 0.25% of 190,000 active; fluorescence (KMESF) at 10 µM; AID 1776; GSH beads flow cytometry, compound fluorescence 488/530 nm; active compounds read high; in the data active means fluorescence above about 89;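 further: glutathione beads carrying GST-tagged Bcl family fusion proteins plus one bare bead set; values are compound well signal with DMSO vehicle wells as background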
Avidin bead fluor: compound fluoresces at 488/530 nm on avidin beads; compound fluorescence 488/530 nm, flow cytometry; active compounds read high; fluorescence (KMESF) at 10 µM; 0.38% of 220,000 active; AID 1775; in the data active means fluorescence above about 47
RGS7-Gao reg: human RGS7-Galphao interaction regulation; 0.35% of 220,000 active; AID 1439; binding response (% of control), % at 10 µM; Multiplexed bead flow cytometry, RGS7-Galphao binding; actives lie on both sides; in the data active means binding response below about 49% or above about 150%; inconclusive means no clear call, values can overlap the other calls; inactive means in between;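 further: fluorescent Galphao held in activated GDP-AlF4 state binding bead-coupled RGS7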
RGS4-Gao reg: modulates binding of RGS4 to human Galphao; P09471; Multiplexed bead flow cytometry; actives lie on both sides; binding response (% of control), % at 10 µM; 0.33% of 220,000 active; AID 1415; in the data active means binding response below about 49% or above about 150%; inactive means in between;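 further: fluorescent Galphao activated with aluminum fluoride binding bead-coupled RGS4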
RGS4-Gao HTS: RGS4-Galphao interaction regulator (human); shares compounds with RGS16-Gao; multiplexed bead flow cytometry, RGS–Galpha-o binding; RGS4–Galpha-o binding response, % at 10 µM; 99% of 1,600 active; AID 1504;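 further: fluorescently labeled Galpha-o bound to GDP with aluminium fluoride binding biotinylated RGS beads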
Avidin counter: counter-screen: compounds disrupting biotin binding to avidin beads; AID 1783; 1,700 tested, under 10 active; streptavidin beads, fluorescein-biotin binding, flow cytometry; inhibition, % at 10 µM; shares compounds with RGS16-Gao;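 active means inhibition above 50%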;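 further: median green fluorescence of gated singlet beads compared with DMSO control wells; 0% = DMSO wells and 100% = complete loss of bead fluorescence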
RGS8-Gao single: RGS8-Galphao interaction regulation, single point confirmation; 3% of 1,700 active; binding response (% of control), % at 10 µM; bead-based flow cytometry RGS8-Galphao binding, fluorescence; actives lie on both sides; shares compounds with RGS16-Gao; AID 1836; in the data active means binding response below about 72% or above about 130%; inactive means in between;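 further: Galphao activated as GDP AlF4 complex before binding bead RGS8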
RGS7-Gao single: RGS7-Galphao interaction regulation, single point confirmation; shares compounds with RGS16-Gao; bead-based flow cytometry RGS7-Galphao binding; actives lie on both sides; response (percent of control binding), % at 10 µM; 7.8% of 1,700 active; AID 1837; in the data active means response below about 75% or above about 130%; inactive means in between;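 further: fluorescent Galphao activated with GDP and aluminum fluoride binding bead-coupled RGS7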
RGS16-Gao single: RGS16-Galphao interaction regulation, single point confirmation; bead-based flow cytometry, RGS16-Galphao binding; actives lie on both sides; 4% of 1,700 active; AID 1838; response (% of control binding), % at 10 µM; shares compounds with RGS16-Gao; in the data active means response below about 74% or above about 130%; inactive means in between;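 further: Galphao activated as the GDP aluminium fluoride complex binding bead-coupled RGS16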
RGS4-Gao single: confirmation of regulators of human RGS4-Galphao interaction | 4% of 1,700 active | RGS4-Galphao binding, multiplexed bead flow cytometry; actives lie on both sides | binding response (% of control), % at 10 µM | AID 1840 | shares compounds with RGS16-Gao; in the data active means binding response below about 74% or above about 130%; inactive means in between
RGS19-Gao single: confirmation of regulators of human RGS19-Galphao interaction; shares compounds with RGS16-Gao; bead-based flow cytometry RGS19-Galphao binding; actives lie on both sides; response (percent of control binding), % at 10 µM; 5% of 1,700 active; in the data active means response below about 50% or above about 160%; inactive means in between;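 further: 100% = no compound control and 0% = blank background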
* hit, by the source's call; ? = inconclusive; nt = no result given; [ ] = remark or other dose. Unless noted, how the calls were made is not given here.

SMILES | RGS8-Gao | RGS16-Gao | GSH bead fluor | Avidin bead fluor | RGS7-Gao reg | RGS4-Gao reg | Avidin counter | RGS8-Gao single | RGS7-Gao single | RGS16-Gao single | RGS4-Gao single | RGS19-Gao single | others
Cn1cc([C@@H]2C[C@H]3CN(Cc4cccc(Cl)c4)C(=O)[C@]34CCCN24)c2ccccc21 | 97.3 | 96.3 | 14 | 3 | 101.0 | 97.8 | nt | nt | nt | nt | nt | nt
COc1ccc(N(CC(=O)NCc2cccs2)S(=O)(=O)c2c(C)n[nH]c2C)cc1 | 58.2* | 14.5* | 16 | 6 | 73.9 | 75.3 | nt | nt | nt | nt | nt | nt | RGS4-Gao HTS=75.3*
CC(C)OC(=O)CSc1nnc(-c2cnccn2)n1Cc1ccco1 | 100.1 | 102.4 | 16 | 29 | 100.9 | 103.1 | nt | nt | nt | nt | nt | nt
CCc1ccc(/C=C2/C(=O)N(CC)C(=S)N2C)s1 | 170.2*[activator] | 112.7 | 11 | 2 | 198.8*[activator] | 197.7*[activator] | -0.5 | 104.5 | 105.5 | 104.7 | 103.2 | 95.2
O=C(NCc1ccco1)c1cnn2cccnc12 | 100.9 | 100.0 | 16 | 8 | ? | 97.8 | nt | nt | nt | nt | nt | nt
Cc1cc(NS(=O)(=O)c2ccc(NC(=O)CSc3nc4ncc(Cl)cc4[nH]3)cc2)nc(C)n1 | 101.3 | 101.5 | nt | 8 | ? | 99.5 | nt | nt | nt | nt | nt | nt
Cc1nc(Cl)c(Cl)n1CCOc1ccccc1 | 6.8* | -7.5* | nt | -2 | ? | -14.4* | 1.0 | 101.4 | 107.9 | 103.3 | 104.6 | 101.3
O=C1C2C3C=CC(C2C(=O)N1CCCO)C1C2C(=O)N(CCCO)C(=O)C2C31 (configuration not stated) | 103.0 | 97.3 | 28 | 16 | 104.1 | 105.5 | nt | nt | nt | nt | nt | nt
COc1ccccc1NCC(=O)n1nc(C)cc1C | 98.6 | 92.9 | 10 | 10 | 101.5 | 93.1 | nt | nt | nt | nt | nt | nt
O=[N+]([O-])c1ccc(COc2ccccc2/C=N/O)cc1 | 72.9 | 22.5* | 9 | 1 | 90.7 | 89.2 | -0.4 | 105.7 | 106.8 | 105.4 | 107.5 | 99.2 | RGS4-Gao HTS=89.2*
FC(F)Sc1nc(-c2ccccc2)c(-c2ccccc2)n1C(F)F | 100.0 | 106.3 | 19 | 100* | 173.5*[activator] | 117.1 | -1.0 | 101.8 | 96.8 | 99.9 | 99.7 | 86.4 | RGS4-Gao HTS=117.1*
OCCN1CCN(c2cc(C(F)(F)F)nc3c(F)cccc23)CC1 | 10.8* | -6.6* | nt | -1 | ? | -9.0* | -0.5 | 101.8 | 99.5 | 103.1 | 99.8 | 107.1
COc1cccc(F)c1C(C[N+](=O)[O-])c1c(N)n(C)c(=O)n(C)c1=O (configuration not stated) | 101.3 | 97.1 | nt | 8 | ? | 101.4 | nt | nt | nt | nt | nt | nt
O=C(O)COc1ccccc1/C=N/NC(=O)Cc1csc(Nc2cccc(C(F)(F)F)c2)n1 | 39.9* | 32.1 | 12 | 4 | ? | 38.8* | -1.0 | 104.5 | 103.2 | 105.0 | 101.2 | 107.6
O=C1c2ccccc2C(=O)N1n1cccc1 | 108.7 | 121.8 | 9 | 3 | 105.8 | 106.3 | nt | nt | nt | nt | nt | nt
Cc1ccc(CN2CCN(C/C=C/c3ccc(F)cc3)CC2CCO)o1 (configuration not stated) | 113.0 | 135.6 | 9 | 6 | 102.2 | 100.2 | nt | nt | nt | nt | nt | nt
COc1cc(C(=O)OC(C)CN2CCCC2)cc(OC)c1OC (configuration not stated) | 48.6* | 42.4 | 25 | 6 | 43.8* | 46.6* | 0.2 | 105.0 | 105.2 | 110.7 | 107.1 | 118.1
Cc1ccc(C)c(NC(=O)COC(=O)CCC(=O)c2cccs2)c1 | 99.2 | 94.6 | 12 | 11 | ? | 93.9 | nt | nt | nt | nt | nt | nt
Cc1cccc(C(=O)Nc2nnc(SCC(=O)Nc3ccc4c(c3)oc3ccccc34)s2)c1 | 104.8 | 102.3 | 8 | 12 | 108.6 | 109.9 | nt | nt | nt | nt | nt | nt
Cc1noc(C)c1S(=O)(=O)NC1CCN(Cc2ccccc2)CC1 | 120.5 | 183.0*[activator] | 19 | 5 | 106.0 | 108.0 | nt | nt | nt | nt | nt | nt | RGS4-Gao HTS=108.0*
COc1ccc(/C=C/C(=O)NC(=S)N2CCN(c3ccccc3OC)CC2)cc1 | 102.5 | 99.1 | nt | 8 | ? | 100.5 | nt | nt | nt | nt | nt | nt
O=c1cc(C(F)(F)C(F)F)oc2ccccc12 | nt | nt | 39 | nt | nt | nt | 1.0 | 97.4 | 96.3 | 97.0 | 98.1 | 106.5
CCOC(=O)c1sc(NC(=O)COC(=O)C(CCSC)NC(C)=O)nc1C (configuration not stated) | 78.0 | 9.0* | 13 | 6 | 84.5 | 86.1 | 1.7 | 102.3 | 104.2 | 102.5 | 104.8 | 116.6 | RGS4-Gao HTS=86.1*
C=Cc1ccc(CSc2cc(C)nc3nc(C)nn23)cc1 | 100.2 | 98.8 | nt | 9 | ? | 96.5 | nt | nt | nt | nt | nt | nt
COCCCn1c(SCC(=O)NCc2ccccc2)nc2ccccc2c1=O | 105.3 | 111.8 | 14 | 6 | 108.4 | 105.8 | nt | nt | nt | nt | nt | nt
SMILES | RGS8-Gao | RGS16-Gao | GSH bead fluor | Avidin bead fluor | RGS7-Gao reg | RGS4-Gao reg | Avidin counter | RGS8-Gao single | RGS7-Gao single | RGS16-Gao single | RGS4-Gao single | RGS19-Gao single | others
CCOC(=O)Cc1csc(NC(=O)CSc2nnc(-c3ccc(C)cc3)o2)n1 | 98.6 | 103.5 | 36 | 7 | 98.3 | 95.6 | nt | nt | nt | nt | nt | nt
O=c1c2cn[nH]c2[nH]c(=S)n1-c1cccc(Cl)c1 | 119.0 | 179.1 | 22 | 7 | 101.1 | 102.8 | nt | nt | nt | nt | nt | nt
COc1ccc(CCNC(=O)CN(C)S(=O)(=O)c2ccc(Br)s2)cc1OC | 123.9 | 241.1*[activator] | 25 | 6 | 99.9 | 103.2 | -0.1 | 97.9 | 103.4 | 102.6 | 102.6 | 112.2 | RGS4-Gao HTS=103.2*
O=C(NCc1ccc2c(c1)OCO2)c1cccc([N+](=O)[O-])c1 | nt | nt | 19 | nt | nt | nt | 2.2 | 101.0 | 99.6 | 102.7 | 101.2 | 96.2
COc1cccc(-n2c(C)nc3cc(C(=O)O)ccc32)c1 | 129.1 | nt | 28 | 54* | 159.7*[activator] | 157.9*[activator] | -0.7 | 103.3 | 110.3 | 106.7 | 106.4 | 108.4
Cc1ccc(N=Nc2ccc(O)c3ncccc23)cc1 | 70.7 | 10.1* | 3 | 4 | 65.0 | 67.8 | -4.0 | 101.6 | 95.7 | 106.0 | 96.1 | 84.4 | RGS4-Gao HTS=67.8*
